# Data from PubChem BioAssay (NCATS).
# Results filed as inconclusive are left out. A call without a number means that no potency is given here. Unmarked numbers belong to inactive results. Activity calls are given as the source filed them. Unless noted, calls come from the whole dose curve; as a rule, active = well fitted curve in the direction sought with a large enough effect; inconclusive = small, poorly fitted or top-dose-only effect, or another doubt; inactive = no such curve, though single readings can be large; an effect the other way counts as inactive or inconclusive.
# How the values were obtained:
# [1] = target: Protein phosphatase 1D (Homo sapiens) (UniProt O15297); assay: RapidFire Mass Spectrometry qHTS Assay for Modulators of WT P53-Induced Phosphatase 1 (WIP1) (AID 1347424);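 note: amount of dephosphorylated VEPPL-S-QETFS peptide product formed by WIP1; series mostly up to about 63 µM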
# Procedure, shortened: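 Mass-spectrometric measurement of dephosphorylated peptide after a 5 min room-temperature reaction of 10 nM WIP1 with 2 uM phosphopeptide, following 1 h compound preincubation in 30 mM MgCl2 buffer.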
# [2] = target: Protein phosphatase 1D (Homo sapiens) (UniProt O15297); assay: Rhodamine-PBP qHTS Assay for Modulators of WT P53-Induced Phosphatase 1 (WIP1) (AID 1347425)
# Procedure, shortened: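 5 nM WIP1 + 10 uM Rh-PBP, 50 mM Tris pH 7.5, 30 mM MgCl2, 1 mM TCEP, 0.1 mM EGTA, BSA; cpds pinned, 1 hr RT; + 10 uM phosphopeptide; fluorescence 1-min reads x 11 min; delta = f1 - f0.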
# [3] = Primary qHTS for inhibitors of La Crosse Virus (LACV) - induced cell death in SH-SY5Y cells (AID 1508616);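 note: top concentration of the series differs between compounds; higher means more rescue of cells from virus-induced death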
# Procedure, shortened: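 Cytopathicity rescue screen: compounds pinned onto SH-SY5Y cells, which are then infected with LACV (MOI 0.01) and held 6 days at 37C. Percent activity is scaled between infected DMSO control and uninfected DMSO control.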
# [4] = target: Calcium and integrin-binding protein 1 (Homo sapiens) (UniProt Q99828); assay: Primary qHTS for Identification of Calcium Integrin Binding Protein 1 (CIB1) Competitor (AID 1508620);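 note: GST tagged CIB1 binding a fluorescein labelled alphaIIb integrin peptide tracer; top concentration of the series differs between compounds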
# Procedure, shortened: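 Fluorescence polarization competition: CIB1-GST (1 uM final) preincubated with compound 15 min at room temperature, then FITC-labeled alphaIIb peptide (100 nM final) added for another 15 min. Polarization read at Ex 480/Em 540.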
# [5] = Primary qHTS for small molecule stabilizers of the endoplasmic reticulum resident proteome: Secreted ER Calcium Modulated Protein (SERCaMP) assay (AID 1508630)
# Procedure, shortened: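 The SH-SY5Y reporter protocol was run at 3 concentrations up to 38.3 uM (primary) or 11 concentrations (follow-up): 16 h compound, 100 nM thapsigargin for 4 h, then extracellular luciferase luminescence.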
# [6] = A High-Content qHTS Against Drug Library for the Identification of Small Molecules that Inhibit DYT1 Early Onset Primary Dystonia-Associated Cell Pathology (AID 1645839; calls by dose curve; note: series mostly up to about 46 µM)
# Procedure, shortened: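 Induced EGFP-delE TorsinA cells are imaged after 48 h of compound treatment. Punctate fusion-protein distribution gives the %pathology value, while nuclei counts flag toxicity. Wild-type EGFP-hTOR1A cells define the normal pattern.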
# [7] = target: Cytochrome P450 2D6 (Homo sapiens) (UniProt P10635); assay: Cytochrome P450 family 2 subfamily D member 6 (CYP2D6) small molecule antagonists: luciferase biochemical (cell-free) qHTS assay (AID 1645840; active = well fitted curve in the direction sought with a large enough effect in the repeat runs; an effect the other way counts as inactive or inconclusive; note: nearly all actives have a fitted effect of over 55% in size; note: potency is the fitted concentration of half-maximal effect; for activity change, negative = inhibition: series mostly up to about 57 µM)
# Procedure, shortened: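 P450-Glo CYP2D6 system: proluciferin substrate converted by enzyme to luciferin, read by luminescence proportional to activity. Enzyme-substrate mix with compound 10 min at room temperature, then NADPH regeneration 1 h before detection reagent.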
# [8] = target: Cytochrome P450 2C9 (Homo sapiens) (UniProt P11712); assay: Cytochrome P450 family 2 subfamily C member 9 (CYP2C9) small molecule antagonists: luciferase biochemical (cell-free) qHTS assay (AID 1645842; active = well fitted curve in the direction sought with a large enough effect in the repeat runs; an effect the other way counts as inactive or inconclusive; note: nearly all actives have a fitted effect of over 55% in size; note: potency is the fitted concentration of half-maximal effect; for activity change, negative = inhibition: series mostly up to about 57 µM)
# Procedure, shortened: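 P450-Glo CYP2C9 system: proluciferin substrate with enzyme in mix containing 0.4% BSA, 10 min at room temperature, then NADPH regeneration solution added and incubated 1 h at 37C. Detection reagent stopped reaction; luminescence read after 20 min as RLU.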
# [9] = Primary qHTS for inhibitors of nuclear receptor binding SET domain protein 2 (NSD2) in an isogenic RCH-ACV NSD2 p.E1099K mutant (9B) (AID 1645876); note: nearly all actives have a fitted effect of over 70% in size
# [10] = Primary qHTS for inhibitors of nuclear receptor binding SET domain protein 2 (NSD2) in an RCH-ACV wild type WT cells (2C) (AID 1645877); note: nearly all actives have a fitted effect of over 70% in size
# Chain of Protein phosphatase 1D (Homo sapiens) (O15297 whole entry, looked up): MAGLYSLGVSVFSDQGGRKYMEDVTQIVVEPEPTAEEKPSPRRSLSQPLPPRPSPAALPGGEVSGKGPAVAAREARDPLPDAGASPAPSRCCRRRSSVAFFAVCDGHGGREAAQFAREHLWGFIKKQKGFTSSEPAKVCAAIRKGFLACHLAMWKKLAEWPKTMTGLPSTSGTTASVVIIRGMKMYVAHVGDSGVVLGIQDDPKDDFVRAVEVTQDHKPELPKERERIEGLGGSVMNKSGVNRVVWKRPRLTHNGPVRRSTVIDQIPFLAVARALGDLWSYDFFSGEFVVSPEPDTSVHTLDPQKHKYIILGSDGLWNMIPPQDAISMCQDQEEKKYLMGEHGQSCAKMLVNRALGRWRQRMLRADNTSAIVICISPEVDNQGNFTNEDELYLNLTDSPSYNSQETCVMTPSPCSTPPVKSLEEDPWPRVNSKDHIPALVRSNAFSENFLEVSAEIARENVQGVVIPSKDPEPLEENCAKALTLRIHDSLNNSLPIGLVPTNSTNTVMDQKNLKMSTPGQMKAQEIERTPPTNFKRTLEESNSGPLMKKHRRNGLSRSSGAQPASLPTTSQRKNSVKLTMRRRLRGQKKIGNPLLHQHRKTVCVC
# Chain of Calcium and integrin-binding protein 1 (Homo sapiens) (Q99828 whole entry, looked up): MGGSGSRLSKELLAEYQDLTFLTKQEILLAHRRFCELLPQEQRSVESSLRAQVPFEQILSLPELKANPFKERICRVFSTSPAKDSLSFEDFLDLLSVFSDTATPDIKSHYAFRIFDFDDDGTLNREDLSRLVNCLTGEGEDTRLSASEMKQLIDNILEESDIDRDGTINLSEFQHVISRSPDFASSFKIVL
# Chain of Cytochrome P450 2C9 (Homo sapiens) (P11712 whole entry, looked up): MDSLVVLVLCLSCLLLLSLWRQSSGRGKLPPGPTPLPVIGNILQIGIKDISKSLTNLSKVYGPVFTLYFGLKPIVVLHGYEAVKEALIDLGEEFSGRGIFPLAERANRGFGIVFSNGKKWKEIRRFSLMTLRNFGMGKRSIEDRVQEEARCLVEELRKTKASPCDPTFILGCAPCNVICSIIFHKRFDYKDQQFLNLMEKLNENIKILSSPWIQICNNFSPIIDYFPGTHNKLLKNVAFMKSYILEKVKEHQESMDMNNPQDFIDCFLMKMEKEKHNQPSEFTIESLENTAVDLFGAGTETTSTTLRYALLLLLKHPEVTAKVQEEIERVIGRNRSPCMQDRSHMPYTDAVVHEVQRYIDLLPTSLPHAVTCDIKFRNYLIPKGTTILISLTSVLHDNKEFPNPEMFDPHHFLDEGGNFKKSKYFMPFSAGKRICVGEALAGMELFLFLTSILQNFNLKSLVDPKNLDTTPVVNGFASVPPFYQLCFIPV
# Chain of Cytochrome P450 2D6 (Homo sapiens) (P10635 whole entry, looked up): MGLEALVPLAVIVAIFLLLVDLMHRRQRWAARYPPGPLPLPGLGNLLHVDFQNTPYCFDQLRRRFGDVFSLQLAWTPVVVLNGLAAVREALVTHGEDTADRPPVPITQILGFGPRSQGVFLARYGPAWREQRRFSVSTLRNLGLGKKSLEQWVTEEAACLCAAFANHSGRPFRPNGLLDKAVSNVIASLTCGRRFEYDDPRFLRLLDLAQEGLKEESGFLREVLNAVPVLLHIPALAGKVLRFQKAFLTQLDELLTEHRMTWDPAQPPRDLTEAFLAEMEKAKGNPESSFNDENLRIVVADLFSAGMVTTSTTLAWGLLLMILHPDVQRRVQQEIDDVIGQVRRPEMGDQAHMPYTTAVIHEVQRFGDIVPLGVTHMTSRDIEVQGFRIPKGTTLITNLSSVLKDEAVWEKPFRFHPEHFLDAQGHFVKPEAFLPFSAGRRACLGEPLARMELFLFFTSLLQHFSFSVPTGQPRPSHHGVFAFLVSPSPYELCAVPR
SMILES,outcome [1],outcome [2],outcome [3],outcome [4],Potency [5],Potency [6],Potency [7],Potency [8],Potency [9],Potency [10],"activity change, negative = inhibition [1]","activity change, negative = inhibition [2]",activity change [3],"activity change, negative = inhibition [5]","% pathology change, negative = correction [6]","activity change, negative = inhibition [7]","activity change, negative = inhibition [8]","activity change, negative = viability loss [9]","activity change, negative = cell killing [10]"
CCN(CC)C(=O)Nc1ccc(OCC(O)CNC(C)(C)C)c(C(C)=O)c1 (configuration not stated),inactive,inactive,inactive,inactive,inactive,inactive,inactive,inactive,inactive,inactive,–,–,–,–,–,–,–,–,–
OCC(CO)N[C@H]1C[C@](O)(CO)[C@@H](O)[C@H](O)[C@H]1O,inactive,inactive,inactive,inactive,inactive,inactive,inactive,inactive,inactive,inactive,–,–,–,–,–,–,–,–,–
CC(=O)CCC(=O)O,inactive,inactive,inactive,inactive,inactive,inactive,inactive,inactive,inactive,inactive,–,–,–,–,–,–,–,–,–
O=c1[nH]cnc2c1ncn2[C@@H]1O[C@H](CO)[C@@H](O)[C@H]1O,inactive,inactive,inactive,inactive,inactive,inactive,inactive,inactive,inactive,inactive,–,–,–,–,–,–,–,–,–
C[C@H]1O[C@H](O[C@H]2[C@H](O)[C@@H](O)[C@@H](O[C@H]3[C@H](O)[C@@H](O)[C@H](O)O[C@@H]3CO)O[C@@H]2CO)[C@H](O)[C@@H](O)[C@@H]1N[C@H]1C=C(CO)[C@@H](O)[C@H](O)[C@H]1O,inactive,inactive,inactive,inactive,inactive,inactive,inactive,inactive,inactive,inactive,–,–,–,–,–,–,–,–,–
Cc1ccc(C(C)C)cc2c(C)ccc1-2,inactive,inactive,inactive,inactive,inactive,inactive,inactive,inactive,inactive,–,–,–,–,–,–,–,–,–,–
CC(C)(C)NCC(O)COc1ccc(NC(=O)NC2CCCCC2)cc1 (configuration not stated),inactive,inactive,inactive,inactive,inactive,inactive,inactive,inactive,inactive,inactive,–,–,–,–,–,–,–,–,–
N[C@H]1C(O)O[C@H](CO)[C@@H](O)[C@@H]1O (some centres not stated),inactive,inactive,inactive,inactive,inactive,inactive,inactive,inactive,inactive,inactive,–,–,–,–,–,–,–,–,–
O=C1NS(=O)(=O)c2ccccc21,inactive,inactive,inactive,inactive,inactive,inactive,inactive,inactive,–,–,–,–,–,–,–,–,–,–,–
C[C@@H]1CN(c2c(F)c(F)c3c(=O)c(C(=O)O)cn(C4CC4)c3c2F)C[C@H](C)N1,inactive,inactive,inactive,inactive,inactive,inactive,inactive,inactive,inactive,inactive,–,–,–,–,–,–,–,–,–
CCCCCCCCCCCCCCCCCCOCC(O)CO (configuration not stated),inactive,inactive,inactive,inactive,inactive,inactive,inactive,inactive,inactive,inactive,–,–,–,–,–,–,–,–,–
NCCNCCNCCNCCN,–,–,–,inactive,–,–,–,–,–,–,-9.15% [at 12.6 µM],12% [at 11.5 µM],-4.84% [at 0.858 µM],-1.31% [at 7.35 µM],14.9% [at 9.22 µM],12.4% [at 11.5 µM],18.2% [at 11.5 µM],-1.38% [at 9.23 µM],-16.9% [at 9.23 µM]
CCCCC(CC)COC(=O)c1ccccc1O (configuration not stated),inactive,inactive,inactive,inactive,inactive,inactive,inactive,inactive,inactive,inactive,–,–,–,–,–,–,–,–,–
Nc1ccc(S(=O)(=O)Nc2ccccc2)cc1,inactive,inactive,inactive,inactive,inactive,inactive,inactive,inactive,inactive,inactive,–,–,–,–,–,–,–,–,–
NS(=O)(=O)c1cc2c(cc1C(F)(F)F)NC(Cc1ccccc1)NS2(=O)=O (configuration not stated),inactive,inactive,inactive,inactive,inactive,inactive,inactive,inactive,inactive,inactive,–,–,–,–,–,–,–,–,–
O=C(CCCN1CCN(c2ccccn2)CC1)c1ccc(F)cc1,inactive,inactive,inactive,inactive,inactive,inactive,15.5 µM (active),12.3 µM (active),inactive,inactive,–,–,–,–,–,–,–,–,–
CC1(C)[C@@H]2CC[C@@]1(C)C(=O)C2,inactive,inactive,inactive,inactive,inactive,inactive,inactive,inactive,inactive,inactive,–,–,–,–,–,–,–,–,–
O=S(=O)(O)c1cc(I)c(O)c2ncccc12,inactive,inactive,inactive,inactive,inactive,inactive,inactive,inactive,inactive,inactive,–,–,–,–,–,–,–,–,–
NC(=O)NC(=O)Cc1ccccc1,inactive,inactive,inactive,inactive,inactive,inactive,inactive,inactive,inactive,inactive,–,–,–,–,–,–,–,–,–
COc1ccc(S(=O)(=O)Nc2nnc(CC(C)C)s2)cc1,inactive,inactive,inactive,inactive,inactive,inactive,inactive,21.9 µM (active),inactive,inactive,–,–,–,–,–,–,–,–,–
